Laboratory results as given in PubChem BioAssay AID2685 (National Center for Advancing Translational Sciences (NCATS), 2010).
About 2,100 (0.66%) of roughly 320,000 compounds were called active. Inconclusive results (about 53%) are left out. Calls follow the shape of the dose curve; as a rule, active = well fitted inhibition curve with a large enough effect in the signal ratio, with a control signal flat (not every such curve was filed as active); inconclusive = small, poorly fitted or top-dose-only effect, or effect the other way, or a change in a side signal; inactive = flat fitted curve, though single readings scatter; the % refers to the signal ratio. This excerpt belongs to a sample that is enriched for actives.

experiment: qHTS Assay for Lipid Storage Modulators in Drosophila S3 Cells; conditions: BODIPY lipid droplet fluorescence, 18-24 h, cells fed with added oleic acid; cell number change: measured here: cell count max response; series mostly up to 46.1 µM;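 as to cell number change: cells counted by Cell Tracker Red CMTPX staining in the red channel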; as to lipid storage change, negative = inhibition: % is scaled to controls: 0 for no effect and ±100 for the full control effect
Method in brief: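 Laser-scanning cytometry quantifies lipid droplet accumulation (500–530 nm total intensity; droplet/cell object ratio) in oleic acid-fed (400 uM added) Drosophila S3 cells treated with a concentration series. 20 uM Triacsin C defined 100% inhibition.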
Potency is read from the fitted curve at half-maximal effect.

Row | SMILES | Potency | cell number change [%] | lipid storage change, negative = inhibition | outcome
1 | CCOC(=O)N1CCN(C(=O)CSc2ccccc2)CC1 | inactive | – | – | –
2 | COc1ccc(S(=O)(=O)N(C)c2ccc(C(=O)N3CCCC3)cc2)cc1 | inactive | 18.3 | – | –
3 | Cc1oc(-c2ccoc2)nc1CN(Cc1ccccc1)CC1CC1 | inactive | 1.56 | – | –
4 | COc1ccccc1CNC(=O)N1CCN(S(=O)(=O)c2ccc(Cl)cc2)CC1 | 0.13 µM (active) | 1.35 | – | –
5 | COCCCn1c(C(=O)NC2CCCCC2C)cc2c(=O)n3cccc(C)c3nc21 (centres undefined) | 20.6 µM (active) | 8.96 | – | –
6 | Cc1ccc(-n2ncc(C(=O)N3CCN(C(=O)c4ccco4)CC3)c2-n2cccc2)cc1 | inactive | -13.4 | – | –
7 | CCOC(=O)Cn1cnc2scc(-c3ccc(C)c(C)c3)c2c1=O | inactive | 4.4 | – | –
8 | O=C(/C=C/N1CCN(Cc2ccccc2)CC1)C(F)(F)F | – | 4.65 | -0.119% [at 9.22 µM] (inactive) | –
9 | COc1ccc2sc(-c3ccccc3OC)c(C#CCCO)c2c1 | inactive | -1.81 | – | –
10 | Cc1cc(C)c(CN2CCC(N3CCC(C(=O)NCC4CCCO4)CC3)CC2)cc1C (centres undefined) | inactive | – | – | –
11 | Cc1cc2c(cc1S(=O)(=O)N(C)Cc1ccccc1)n(C)c(=O)c(=O)n2C | inactive | -28.5 | – | –
12 | COc1ccccc1-c1nc(S(=O)(=O)c2ccccc2)c(N2CCCCC2)o1 | 4.11 µM (active) | -11.8 | – | –
13 | C=CCNc1nc2c(c(=O)[nH]c(=O)n2C)n1CC(O)COc1ccc2ccccc2c1 (centres undefined) | inactive | -2.59 | – | –
14 | COc1ccc(/C=C/C(=O)O)cc1S(=O)(=O)NC1CCS(=O)(=O)C1 (centres undefined) | inactive | 23.6 | – | –
15 | O=C(COc1ccccc1[N+](=O)[O-])N/N=C/C=C/c1ccco1 | inactive | -6.08 | – | –
16 | CCOc1ccc(CNC(=O)C(C)n2nc(C)c3c(C)n(-c4ccccc4)nc3c2=O)cc1 (centres undefined) | inactive | – | – | –
17 | Cc1nccc2[nH]c(=O)c(C(=O)NC3CCCCC3C)cc12 (centres undefined) | inactive | 3.44 | – | –
18 | COc1ccc(C(=O)NCc2nnc(SCC(=O)N3CCCC3)o2)cc1 | inactive | – | – | –
19 | CCOC(=O)c1ccc(CNC(=O)C(Cc2c[nH]c3ccccc23)NC(C)=O)o1 (centres undefined) | inactive | – | – | –

Row | SMILES | Potency | cell number change [%] | lipid storage change, negative = inhibition | outcome
20 | COc1c2ccc(C(=O)NCCCCc3ccccc3)cc2nn1C | inactive | -13.1 | – | –
21 | COC(=O)CNC(=O)CNC(=O)Nc1ccccc1 | inactive | 1.69 | – | –
22 | CCOC(=O)c1sc(=NC(=O)c2ccc(OC)c(OC)c2)n(C)c1C | inactive | 0.273 | – | –
23 | O=C(Nc1nccs1)c1cccc(S(=O)(=O)N2CCOCC2)c1 | inactive | 0.981 | – | –
24 | C/C(=N\NC(=O)CCc1ccc(S(=O)(=O)N2CCOCC2)cc1)c1ccc(OC(F)F)cc1 | 11.6 µM (active) | -28.6 | – | –
25 | COC(=O)CNC(=O)CSc1nc(N)cc(=O)[nH]1 | inactive | -9.53 | – | –
26 | CCN(CC)c1ccc(/C=N/NC(=S)NC)c(O)c1 | inactive | 2.22 | – | –
27 | COCCn1nnnc1SCC(=O)N1CCCCC1 | inactive | 6.22 | – | –
28 | Cc1[nH]n(-c2ccc([N+](=O)[O-])cc2)c(=O)c1C=NCC1CCCO1 (centres undefined) | – | – | – | inactive [at 9.22 µM]
29 | CN1CCCC(C(=O)C(C#N)c2ccccc2)C1 (centres undefined) | 29.1 µM (active) | -21.6 | – | –
30 | NC(=O)c1ccc(Oc2ccc3c(c2)CCC3)c([N+](=O)[O-])c1 | 2.91 µM (active) | -16.2 | – | –
31 | Cc1c(NC(=O)Nc2ccc([N+](=O)[O-])cc2)c(=O)n(-c2ccccc2)n1C | inactive | -0.0298 | – | –
32 | Cc1nc2ccccc2n1CCOc1ccc(F)cc1 | inactive | -21.4 | – | –
33 | COc1ccc(CNC(=O)[C@H](C)NC(=O)C2CCN(S(=O)(=O)c3ccc(F)cc3)CC2)cc1 | 18.4 µM (active) | 3.44 | – | –
34 | O=C(CCc1ccccc1)NC(NC(=S)Nc1ccc(Br)cc1)C(Cl)(Cl)Cl (centres undefined) | inactive | -27.3 | – | –
35 | Cc1cnc2cc([N+](=O)[O-])ccc2n1 | inactive | 9.36 | – | –
36 | O=S(=O)(NNC(=S)Nc1ccc(S(=O)(=O)Nc2ncccn2)cc1)c1ccc(Br)cc1 | inactive | 4.32 | – | –
37 | Cc1ccc(NS(=O)(=O)N(C)C)cc1 | inactive | – | – | –
38 | CCOc1cc(/C=C2\SC(=Nc3ccc(F)cc3)N(c3ccc(F)cc3)C2=O)ccc1OCC(=O)O | inactive | -5.36 | – | –

Row | SMILES | Potency | cell number change [%] | lipid storage change, negative = inhibition | outcome
39 | O=C(N/N=C/c1cn(-c2ccccc2)nc1-c1ccccc1)c1ccco1 | inactive | – | – | –
40 | Cc1ccnc(NC(=O)c2ccc(N3C(=O)CCC3=O)cc2)c1 | inactive | -2.76 | – | –
41 | CCc1ccc(-c2cc(C)no2)cc1S(=O)(=O)NCCc1ccccc1 | inactive | 13.1 | – | –
42 | O=C(N/N=C\c1cccnc1)C1c2ccccc2Oc2ccccc21 | inactive | -0.813 | – | –
43 | Cc1c(C(=O)NCCN(C)C)oc2ccc(S(=O)(=O)N3CCCC3)cc12 | 0.116 µM (active) | 13.1 | – | –
44 | O=C(COC(=O)c1c2c(nc3ccccc13)CCCC2)c1cccs1 | inactive | 9.93 | – | –
45 | COc1cccc(CNC(=O)COc2cccc3c2OC(C)(C)C3)c1 | inactive | – | – | –
46 | CC(=O)c1cccc(NC(=O)c2ccc(OC3CSC3)cc2)c1 | inactive | 14.6 | – | –
47 | O=C(Cn1cccc1C(=O)c1ccccc1)NCCCN1CCOCC1 | inactive | -0.598 | – | –
48 | COc1ccc(CN2C(=O)c3cccnc3C2=O)cc1S(=O)(=O)NC(C)C | inactive | – | – | –
49 | COc1ccc(Cl)cc1NC(=O)NCC1CCN(Cc2cc(C)ccc2C)CC1 | inactive | -15.2 | – | –
50 | Cc1ccc(S(=O)(=O)n2nc(OC(=O)c3c(F)cccc3Cl)cc2N)cc1 | inactive | 5.65 | – | –
51 | C=CCn1c(C)c(C(C)=O)c(N2CCCC2)nc1=S | inactive | 0.195 | – | –
52 | Oc1ccc(-c2nc(-c3ccc(O)c(O)c3)cs2)cc1 | 0.0116 µM (active) | -11.8 | – | –
53 | CCCCC(O)(CCCC)C(=O)NN(C(=O)OCC)c1ccccc1 | inactive | 11.1 | – | –
54 | CCOc1ccccc1Oc1nc(-c2ccccc2O)nc2ccccc12 | inactive | 16.3 | – | –
55 | O=C(NCCc1ccccc1)C1CCCN(C(=O)Nc2ccc(F)cc2)C1 (centres undefined) | inactive | 16.8 | – | –
56 | CCOC(=O)C1CCN(C(=O)CCCn2nc(CC)n3c(cc4occc43)c2=O)CC1 | inactive | -12.6 | – | –
57 | O=C(Nc1nc2ccccc2s1)C1CC(=O)N(c2ccc(Br)cc2)C1 (centres undefined) | inactive | 1.03 | – | –
